Each structure is given as a SMILES string. Records with an inconclusive call do not appear. Entries that show only a call come without a potency. Activity calls are given as the source filed them. Calls come from the whole dose curve; as a rule, active = well fitted inhibition curve with a large enough effect; inconclusive = small, poorly fitted or top-dose-only effect; inactive = no such curve, though single readings can be large or run the other way.

N-terminal Xaa-Pro-Lys N-methyltransferase 1 (Homo sapiens), sequence (Q9BV86 whole entry, looked up): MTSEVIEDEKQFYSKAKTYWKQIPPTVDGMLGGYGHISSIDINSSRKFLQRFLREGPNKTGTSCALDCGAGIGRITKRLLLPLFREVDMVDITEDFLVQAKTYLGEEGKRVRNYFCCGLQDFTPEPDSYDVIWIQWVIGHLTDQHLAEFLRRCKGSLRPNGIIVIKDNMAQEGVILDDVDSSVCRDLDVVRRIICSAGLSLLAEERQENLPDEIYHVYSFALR

For the assay, the target named is N-terminal Xaa-Pro-Lys N-methyltransferase 1 (Homo sapiens) (UniProt Q9BV86). Description: qHTS Assay for Inhibitors of N-terminal methyltransferase 1 (NTMT1): MTaseGlo Assay Confirmatory Screen, Round 1. To be noted: Recombinant NTMT1, MTase-Glo SAH luminescence; series mostly up to 57.1 µM. The essentials:
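Luminescence from MTase-Glo conversion of SAH to ATP measured activity after a 30 min RT reaction with 1 µM SPKRIA substrate, 100 µM SAM and 125 nM enzyme. Normalization used no-enzyme and DMSO controls, followed by Hill fitting.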
For orientation: In qHTS, concentration-response curves come from the screen itself.
For `Nc1nc(Cl)nc2c1ncn2[C@@H]1O[C@H](CO)[C@@H](O)[C@H]1O`, the Potency result was “inactive”. For the compound `COc1cc2nc(N3CCCN(C)CC3)nc(NC(C)C)c2cc1OC`, the Potency result is “inactive”. Regarding `COc1cc2nc(NC3CCN(C)CC3)nc(NC3CCN(C)CC3)c2cc1OC`, the Potency result was “inactive”. For `Nc1ncnc2c1[nH]c(=O)n2C1CC(O)C(CO)O1` (configuration not stated) the value was “inactive”; for `CCNc1nc(N2CCCN(C)CC2)nc2cc(OC)c(OC)cc12`, “inactive”; for `COc1cc2c(NC3CCN(C(C)C)CC3)nc(N3CCC(F)(F)CC3)nc2cc1OCCCN1CCCC1`, “inactive”. With `COc1cc2nc(N3CCN(C)CC3)nc(N3CCOCC3)c2cc1OC` the entry was “inactive”; with `COc1cc2nc(N3CCN(C)CC3)nc(NC(C)C)c2cc1OC`, “inactive”; with `COc1cc2c(NC3CCN(C)CC3)nc(N3CCCN(C)CC3)nc2cc1OCCN(C)C`, “inactive”.

As for `COc1cc2nc(N3CCCN(C)CC3)nc(NC3CCN(C)C3)c2cc1OC` (configuration not stated), the Potency result was “inactive”. `OCC1OC(n2cnc3c(NCc4ccco4)ncnc32)C(O)C1O` (configuration not stated): the Potency result is “inactive”.

For the compound `COc1cc2c(NC3CCN(C)CC3)nc(N3CCCN(C)CC3)nc2cc1O`, the Potency result was “inactive”.

Turning to `Nc1ncnc2c1ncn2[C@@H]1O[C@H](COP(=O)(O)OP(=O)(O)OP(=O)(O)O)[C@@H](O)[C@H]1O`, the Potency entry is “inactive”. With `Nc1ncnc2c1nc(N1CCCCC1)n2[C@@H]1O[C@@H]2COP(=O)(O)O[C@H]2[C@H]1O` the entry was “inactive”. For `COc1cc2nc(N3CCCCC3)nc(NC3CCN(Cc4ccccc4)CC3)c2cc1OC` the value was “inactive”. As for `COc1cc2nc(N3CCCCC3)nc(NC3CCN(C)CC3)c2cc1OC`, the Potency entry was “inactive”. As for `Cn1cnc2c(ncn2[C@@H]2O[C@H](CO)[C@@H](O)[C@H]2O)c1=N`, the Potency result was “inactive”.

The values above are taken from PubChem BioAssay AID1347145 (National Center for Advancing Translational Sciences (NCATS), 2019).
